Measurements as given in PubChem BioAssay (NCATS).
Results filed as inconclusive are left out. Where a call stands in place of a potency, no number is given. Unmarked numbers belong to inactive results. Activity calls are given as the source filed them. The call rests on the fitted dose curve; in most records, active means well fitted inhibition curve with a large enough effect; inconclusive means small, poorly fitted or top-dose-only effect; inactive means flat fitted curve, though single readings scatter. Where a SMILES comes first, the peptide text is derived from it.

molecular target: Calcium and integrin-binding protein 1 (Homo sapiens) (UniProt Q99828); assay: Primary qHTS for Identification of Calcium Integrin Binding Protein 1 (CIB1) Competitor (AID 1508620); settings: CIB1-GST / FITC-alphaIIb peptide fluorescence polarization; series mostly up to 57.7 µM;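 further: GST tagged CIB1 binding a fluorescein labelled alphaIIb integrin peptide tracer; top concentration of the series differs between compounds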
Method in brief: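 Fluorescence polarization competition: CIB1-GST (1 uM final) preincubated with compound 15 min at room temperature, then FITC-labeled alphaIIb peptide (100 nM final) added for another 15 min. Polarization read at Ex 480/Em 540.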

Chain of Calcium and integrin-binding protein 1 (Homo sapiens) (Q99828 whole entry, looked up): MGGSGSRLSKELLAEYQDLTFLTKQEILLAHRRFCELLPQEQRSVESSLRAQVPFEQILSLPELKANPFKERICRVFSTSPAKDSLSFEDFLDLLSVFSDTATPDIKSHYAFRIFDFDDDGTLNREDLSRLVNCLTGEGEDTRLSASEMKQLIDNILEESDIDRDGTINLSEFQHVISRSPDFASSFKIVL

With C=CC1(C)C=C2CC[C@H]3[C@@](C)(C(=O)O)CCC[C@]3(C)C2CC1 (stereo partly drawn) as the compound, how does the Potency read?
Its Potency is “inactive”.

For CC(C)C1NC(=O)C2CCCN2C1=O (stereo not drawn), which Potency is on record?
The Potency was “inactive”.

Which Potency does the source give for C[C@@H]1O[C@@H](O[C@H]2[C@H](O)[C@@H](O)[C@H](OC(=O)[C@]34CCC(C)(C)C[C@H]3C3=CCC5[C@@]6(C)CC[C@H](O[C@@H]7O[C@H](C(=O)O)[C@@H](O)[C@H](O)[C@H]7O)C(C)(C)C6CC[C@@]5(C)[C@]3(C)CC4)O[C@@H]2CO)[C@H](O)[C@H](O)[C@H]1O (stereo partly drawn) here?
Its Potency is “inactive”.

With Nc1ccc(-n2nc(C(F)(F)F)cc2C(F)(F)F)cc1 as the compound, how does the Potency read?
The Potency was “inactive”.

Which Potency does the source give for Cc1cc(O[C@@H]2O[C@H](COC(=O)CC(=O)O)[C@@H](O)[C@H](O)[C@H]2O)c(C(C)C)cc1O here?
The Potency was “inactive”.

Which activity change, negative = inhibition does the source give for CC1OC(O[C@@H]2[C@@H](O)[C@H](OC(=O)[C@]34CCC(C)(C)C[C@H]3C3=CCC5[C@@]6(C)CC[C@H](O[C@@H]7O[C@H](C(=O)O)[C@@H](O)[C@H](O[C@@H]8OC[C@@H](O)[C@H](O)[C@H]8O)[C@H]7O[C@@H]7O[C@H](CO)[C@H](O)[C@H](O)[C@H]7O)[C@@](C)(C=O)C6CC[C@@]5(C)[C@]3(C)C[C@H]4O)O[C@H](C)[C@@H]2OC2OC(C)C(OC3OCC(O)C(O)C3O)C(O)C2O)C(O)C(O)C1O (stereo partly drawn) here?
Its activity change, negative = inhibition is 3.33% [at 12.4 µM].

With C[C@]12CC[C@@H]3c4ccc(O)cc4CC[C@H]3[C@@H]1C[C@@H](O[C@@H]1O[C@H](C(=O)O)[C@@H](O)[C@H](O)[C@H]1O)[C@@H]2O as the compound, how does the Potency read?
Its Potency is “inactive”.

With COC(=O)C1=COC(O[C@@H]2O[C@H](COC(=O)/C=C/c3ccc(O)cc3)[C@@H](O)[C@H](O)[C@H]2O)C2C(CO)=CCC12 (stereo partly drawn) as the compound, how does the Potency read?
Its Potency is “inactive”.

With C=C(CCO)C(=O)OCC1OCC(OC(=O)C(=C)CCO[C@@H]2O[C@H](CO)[C@@H](O)[C@H](O)[C@H]2O)C(O)C1O (stereo partly drawn) as the compound, how does the Potency read?
The Potency was “inactive”.

Which Potency does the source give for C[C@@H]1O[C@@H](O[C@H]2[C@H](Oc3cc(O)c(C(=O)CCc4ccc(O)cc4)c(O)c3)O[C@H](CO)[C@@H](O)[C@@H]2O)[C@H](O)[C@H](O)[C@H]1O here?
The Potency was “inactive”.

tested on: not listed separately; assay: Primary qHTS for inhibitors of nuclear receptor binding SET domain protein 2 (NSD2) in an isogenic RCH-ACV NSD2 p.E1099K mutant (9B) (AID 1645876); settings: RCH-ACV (leukaemia line) NSD2 E1099K (9B) viability, CellTiter-Glo, 72 h; series mostly up to 44.9 µM; further: nearly all actives have a fitted effect of over 70% in size

With COc1ccc(C(=O)NCc2cc(C(C)C)no2)cc1OC1CCN(C)CC1 as the compound, how does the Potency read?
Its Potency is “inactive”.

Which Potency does the source give for COC(=O)C[C@H]1C(C)(C)[C@H](OC(=O)C(C)C)C2CC3=C4CC(=O)O[C@@H](c5ccoc5)[C@]4(C)CCC3[C@@]1(C)C2=O (stereo partly drawn) here?
The Potency was “inactive”.

With CC1(C)C=Cc2c(ccc3c2[N+]([O-])=C2C3(O)CC34NC(=O)C5(CCCN5C3=O)CC4C2(C)C)O1 (stereo not drawn) as the compound, how does the Potency read?
Its Potency is “inactive”.

For NC1(c2ccc(NC(=O)c3ccnc(-c4cc(C(=O)O)ccn4)c3)cc2)CC1, which Potency is on record?
Its Potency is “inactive”.

Which Potency does the source give for CC1(C)CC[C@]2(C(=O)O)CC[C@]3(C)C(=CCC4[C@@]5(C)C[C@@H](O)[C@H](O)[C@@](C)(CO)C5CC[C@]43C)C2C1 (stereo partly drawn) here?
Its Potency is “inactive”.

With C=C(C)[C@@H]1CC[C@]2(CO)CC[C@]3(C)[C@H](CC[C@@H]4[C@@]5(C)CC[C@H](O)C(C)(C)[C@@H]5CC[C@]43C)[C@@H]12 as the compound, how does the Potency read?
Its Potency is “inactive”.

For CCN1CCN(C(=O)N[C@@H](C(=O)N[C@@H]2C(=O)N3[C@@H]2SC(C)(C)[C@@H]3C(=O)O)c2ccccc2)C(=O)C1=O, which Potency is on record?
The Potency was “inactive”.

With CC1(C(=O)O)CC[C@]2(C(=O)OC3OC(CO)C(O)C(O)C3O)CC[C@]3(C)C(=CCC4[C@@]5(C)CC[C@H](OC6OCC(O)C(O)C6OC6OC(CO)C(O)C(O)C6O)C(C)(C)C5CC[C@]43C)C2C1 (stereo partly drawn) as the compound, how does the activity change, negative = viability loss read?
The activity change, negative = viability loss was -7.26% [at 9.23 µM].

Which outcome does the source give for C/C=C/C=C/[C@@H]1O[C@](O)([C@H](CC)C(=O)NC/C=C/C=C(\C)[C@@H](OC)[C@@H](C)[C@@H]2O[C@H](/C=C/C=C/C=C(\C)C(=O)c3c(O)ccn(C)c3=O)[C@H](O)[C@@H]2O)[C@H](O)[C@H](O)C1(C)C here?
Its outcome is “inactive [at 9.23 µM]”.

Which Potency does the source give for CC1=C2C3OC(=O)C(C)C3(O)CCC2(C)CCC1 (stereo not drawn) here?
The Potency was “inactive”.

With NC(=O)C(O[C@@H]1O[C@H](CO[C@@H]2O[C@H](CO)[C@@H](O)[C@H](O)[C@H]2O)[C@@H](O)[C@H](O)[C@H]1O)c1ccccc1 (stereo partly drawn) as the compound, how does the Potency read?
Its Potency is “inactive”.

For C=C1C[C@H](O)[C@@H](O)[C@@]2(C)C1[C@@H](O)[C@H]1OC(=O)C3[C@@H](C)[C@@H](O)[C@H](O)C2[C@]31C (stereo partly drawn), which Potency is on record?
Its Potency is “inactive”.

For CSCC[C@H](NC(=O)[C@H](CO)NC(=O)[C@H](CCC(=O)O)NC(C)=O)C(=O)N[C@H](C=O)CC(=O)O (Ac-ESMD-aldehyde), which activity change, negative = viability loss is on record?
The activity change, negative = viability loss was -10.4% [at 9.23 µM].

For CC(C)=CCC(O)[C@](C)(O)C1[C@H](O)C[C@@]2(C)C3CC=C4C(C[C@H](O)[C@@H](O[C@@H]5O[C@H](CO)[C@@H](O)[C@H](O)[C@H]5O)C4(C)C)[C@]3(C)C(=O)C[C@]12C (stereo partly drawn), which Potency is on record?
The Potency was “inactive”.

With CC1CCC23COC(=O)C2=CC(O)CC3C1(C)CCc1ccoc1 (stereo not drawn) as the compound, how does the Potency read?
Its Potency is “inactive”.

With CC(=O)O[C@@H](C[C@@H]1C=C(C)C(=O)O1)[C@H](C)[C@H]1CCC2[C@@]3(C)CC[C@H](O[C@@H]4O[C@H](CO)[C@@H](O)[C@H](O)[C@H]4O[C@@H]4O[C@@H](C)[C@H](O)[C@@H](O)[C@H]4O)C(C)(C)C3CC[C@@]2(C)[C@@]12COC(=O)C2 (stereo partly drawn) as the compound, how does the activity change, negative = viability loss read?
Its activity change, negative = viability loss is -3.49% [at 9.23 µM].

With C=C1C(=O)O[C@@H]2CC(C)=C([C@@H](C)CCCOC(C)=O)[C@@H](O)[C@H]12 as the compound, how does the Potency read?
Its Potency is “inactive”.

With COc1cc(C(C)=O)ccc1O[C@@H]1O[C@H](CO)[C@@H](O)[C@H](O)[C@H]1O as the compound, how does the Potency read?
The Potency was “inactive”.

For COC(=O)C1=COC(O[C@@H]2O[C@H](CO)[C@@H](O)[C@H](O)[C@H]2O)[C@@H]2[C@@](C)(O)[C@@H](OC(=O)/C=C/c3ccccc3)C[C@]12O (stereo partly drawn), which Potency is on record?
Its Potency is “inactive”.

Which Potency does the source give for O=C(/C=C/c1ccc(O)c(O)c1)O[C@H]1[C@H](OC2CCCCC2O)O[C@H](CO)[C@@H](O)[C@@H]1O (stereo partly drawn) here?
Its Potency is “inactive”.

Which Potency does the source give for C=C1C(O)CC2C(C(=O)O)=COC(O[C@@H]3O[C@H](COC(=O)c4ccc(O)cc4)[C@@H](O)[C@H](O)[C@H]3O)C12 (stereo partly drawn) here?
The Potency was “inactive”.

Which Potency does the source give for COC(=O)c1c(CC=C(C)C)c(OC2OC(CO)C(O)C(O)C2O)c2ccccc2c1OC1OC(CO)C(O)C(O)C1O (stereo not drawn) here?
The Potency was “inactive”.

Which Potency does the source give for OCC1=C[C@@H](O)[C@@H]2C=CO[C@@H](O[C@@H]3O[C@H](CO)[C@@H](O)[C@H](O)[C@H]3O)[C@H]12 here?
Its Potency is “inactive”.

With C=CC(C)(O)CC/C=C(\C)C1CC=C(C)C(=O)O1 (stereo not drawn) as the compound, how does the Potency read?
The Potency was “inactive”.

Which Potency does the source give for CC1=C(CO)C2(C)CCCC(C)(C)C2C(O)C1O (stereo not drawn) here?
Its Potency is “inactive”.

Which Potency does the source give for Cn1nccc1-c1ccccc1Oc1ccc(S(=O)(=O)Nc2nccs2)cc1C#N here?
Its Potency is “inactive”.

For CSCC1OC(n2cnc3c(N)ncnc32)C(O)C1O (stereo not drawn), which Potency is on record?
The Potency was “inactive”.

With O=C(/C=C/c1ccc(O)cc1)OC[C@H]1O[C@H](O[C@@]2(CO)O[C@@H](CO)[C@H](O)[C@H]2O)[C@H](O)[C@@H](O)[C@@H]1O as the compound, how does the Potency read?
Its Potency is “inactive”.

For C=CC1(C)C=C2CC[C@H]3[C@@](C)(C(=O)O)CCC[C@]3(C)C2CC1 (stereo partly drawn), which Potency is on record?
Its Potency is “inactive”.

With CC(C)C1NC(=O)C2CCCN2C1=O (stereo not drawn) as the compound, how does the Potency read?
The Potency was “inactive”.

Which activity change, negative = viability loss does the source give for C[C@@H]1O[C@@H](O[C@H]2[C@H](O)[C@@H](O)[C@H](OC(=O)[C@]34CCC(C)(C)C[C@H]3C3=CCC5[C@@]6(C)CC[C@H](O[C@@H]7O[C@H](C(=O)O)[C@@H](O)[C@H](O)[C@H]7O)C(C)(C)C6CC[C@@]5(C)[C@]3(C)CC4)O[C@@H]2CO)[C@H](O)[C@H](O)[C@H]1O (stereo partly drawn) here?
The activity change, negative = viability loss was -5.91% [at 9.23 µM].

Which Potency does the source give for Nc1ccc(-n2nc(C(F)(F)F)cc2C(F)(F)F)cc1 here?
Its Potency is “inactive”.

With Cc1cc(O[C@@H]2O[C@H](COC(=O)CC(=O)O)[C@@H](O)[C@H](O)[C@H]2O)c(C(C)C)cc1O as the compound, how does the Potency read?
Its Potency is “inactive”.

Which activity change, negative = viability loss does the source give for CC1OC(O[C@@H]2[C@@H](O)[C@H](OC(=O)[C@]34CCC(C)(C)C[C@H]3C3=CCC5[C@@]6(C)CC[C@H](O[C@@H]7O[C@H](C(=O)O)[C@@H](O)[C@H](O[C@@H]8OC[C@@H](O)[C@H](O)[C@H]8O)[C@H]7O[C@@H]7O[C@H](CO)[C@H](O)[C@H](O)[C@H]7O)[C@@](C)(C=O)C6CC[C@@]5(C)[C@]3(C)C[C@H]4O)O[C@H](C)[C@@H]2OC2OC(C)C(OC3OCC(O)C(O)C3O)C(O)C2O)C(O)C(O)C1O (stereo partly drawn) here?
The activity change, negative = viability loss was -4.28% [at 9.23 µM].

For C[C@]12CC[C@@H]3c4ccc(O)cc4CC[C@H]3[C@@H]1C[C@@H](O[C@@H]1O[C@H](C(=O)O)[C@@H](O)[C@H](O)[C@H]1O)[C@@H]2O, which Potency is on record?
Its Potency is “inactive”.

With COC(=O)C1=COC(O[C@@H]2O[C@H](COC(=O)/C=C/c3ccc(O)cc3)[C@@H](O)[C@H](O)[C@H]2O)C2C(CO)=CCC12 (stereo partly drawn) as the compound, how does the Potency read?
The Potency was “inactive”.

Which Potency does the source give for C=C(CCO)C(=O)OCC1OCC(OC(=O)C(=C)CCO[C@@H]2O[C@H](CO)[C@@H](O)[C@H](O)[C@H]2O)C(O)C1O (stereo partly drawn) here?
Its Potency is “inactive”.

Which Potency does the source give for C[C@@H]1O[C@@H](O[C@H]2[C@H](Oc3cc(O)c(C(=O)CCc4ccc(O)cc4)c(O)c3)O[C@H](CO)[C@@H](O)[C@@H]2O)[C@H](O)[C@H](O)[C@H]1O here?
Its Potency is “inactive”.
